Measured values taken from the supplement of paper PMC10849652.
Of roughly 7,900 targets only a part is listed; those with a hit were picked by preference. About 0.6% of all pairs of compound and target were hits. Values without a mark were called inactive.

How the values were obtained:
Test in all cases: log2 fold change, soluble protein after heating vs DMSO (PISA); higher = thermal stabilisation; K562 cells, 10 uM, 30 min; active = over 0.2 and 3.5 SD of the protein, either way, in both replicates (recomputed)
[1] = compound: CC1=C(C=C(C=C1)NC(=O)C2=CC(=CC=C2)C(C)(C)C#N)NC3=CC4=C(C=C3)N=CN(C4=O)C
In short: (§1)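 Quantification of soluble protein used TMTpro 16plex LC-MS/MS, with channel sums equalised. Samples were the supernatant after 21,000xg for 90 min of pooled aliquots from K562 cells (2×10^6 cells/mL) treated with 10 μM compound for 30 min, heated for 3 min over 48°C-58°C, and extracted in PBS with 0.5% NP-40 at 4°C. Values, from duplicates, describe thermal stability against control samples on a log2 fold-change scale.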

[2] = compound: CC1=C(C=C(C=C1)NC(=O)C2=CC(=CC=C2)N(C)C)NC(=O)C3=CC=C(C=C3)O
In short: as §1

[3] = compound: CC1=CC=C(C=C1)SC2=C3C=C(SC3=CN=C2)C(=O)N
In short: as §1

[4] = compound: CC1=NC(=CC=C1)C2=C(N=C(N2)C(C)(C)C)C3=CC4=NC=CN=C4C=C3
In short: as §1

[5] = compound: CCCCN(Cc1ccc(C(=O)NO)cc1)C(=O)Nc1ccccc1 [Nexturastat A]
In short: as §1

[6] = compound: CCCS(=O)(=O)Nc1ccc(F)c(C(=O)c2c[nH]c3ncc(-c4ccc(Cl)cc4)cc23)c1F [vemurafenib]
In short: as §1

[7] = compound: CCCS(=O)(=O)Nc1ccc(F)c(C(=O)c2c[nH]c3ncc(Cl)cc23)c1F
In short: as §1

[8] = compound: CCCc1cc(C)[nH]c(=O)c1CNC(=O)c1cc(-c2ccnc(N3CCN(C)CC3)c2)cc2c1cnn2C(C)C
In short: as §1

[9] = compound: CCN(CC)Cc1ccc2cc(COC(=O)Nc3ccc(C(=O)NO)cc3)ccc2c1 [givinostat]
In short: as §1

[10] = compound: CCN(CCCOc1ccc2c(Nc3cc(CC(=O)Nc4cccc(F)c4)[nH]n3)ncnc2c1)CCOP(=O)(O)O [barasertib]
In short: as §1

UniProt O95628, sequence (O95628 whole entry, looked up): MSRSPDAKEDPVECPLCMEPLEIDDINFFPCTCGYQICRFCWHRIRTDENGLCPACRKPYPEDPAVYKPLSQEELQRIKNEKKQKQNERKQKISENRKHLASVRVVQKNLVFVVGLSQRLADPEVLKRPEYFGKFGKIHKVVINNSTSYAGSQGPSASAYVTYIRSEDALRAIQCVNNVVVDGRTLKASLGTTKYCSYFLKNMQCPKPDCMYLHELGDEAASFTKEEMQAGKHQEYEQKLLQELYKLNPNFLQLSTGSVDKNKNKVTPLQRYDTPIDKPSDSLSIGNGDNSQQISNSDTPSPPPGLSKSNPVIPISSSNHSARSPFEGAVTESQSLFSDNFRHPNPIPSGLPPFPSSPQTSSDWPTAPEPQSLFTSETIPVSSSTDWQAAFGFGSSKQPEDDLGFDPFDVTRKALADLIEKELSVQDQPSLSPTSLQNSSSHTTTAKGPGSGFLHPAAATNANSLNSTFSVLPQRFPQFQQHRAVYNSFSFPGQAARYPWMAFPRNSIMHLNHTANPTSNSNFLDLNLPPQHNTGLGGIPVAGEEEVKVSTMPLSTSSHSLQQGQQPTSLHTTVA
UniProt Q9Y3X0, sequence (Q9Y3X0 whole entry, looked up): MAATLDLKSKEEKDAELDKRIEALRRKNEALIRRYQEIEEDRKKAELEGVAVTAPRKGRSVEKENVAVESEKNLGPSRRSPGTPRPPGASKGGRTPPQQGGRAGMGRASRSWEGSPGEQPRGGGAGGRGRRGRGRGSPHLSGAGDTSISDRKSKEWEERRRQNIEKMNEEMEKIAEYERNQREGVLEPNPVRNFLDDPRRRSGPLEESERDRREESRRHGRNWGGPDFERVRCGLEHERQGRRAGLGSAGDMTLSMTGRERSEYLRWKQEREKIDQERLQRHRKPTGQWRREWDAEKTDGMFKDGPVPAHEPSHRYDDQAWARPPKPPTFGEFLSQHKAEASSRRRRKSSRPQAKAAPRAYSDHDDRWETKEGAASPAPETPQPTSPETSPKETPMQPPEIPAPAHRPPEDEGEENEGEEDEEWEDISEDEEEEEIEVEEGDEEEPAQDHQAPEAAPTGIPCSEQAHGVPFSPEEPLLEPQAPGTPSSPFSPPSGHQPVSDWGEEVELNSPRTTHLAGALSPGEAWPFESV
UniProt P19784, sequence (P19784 whole entry, looked up): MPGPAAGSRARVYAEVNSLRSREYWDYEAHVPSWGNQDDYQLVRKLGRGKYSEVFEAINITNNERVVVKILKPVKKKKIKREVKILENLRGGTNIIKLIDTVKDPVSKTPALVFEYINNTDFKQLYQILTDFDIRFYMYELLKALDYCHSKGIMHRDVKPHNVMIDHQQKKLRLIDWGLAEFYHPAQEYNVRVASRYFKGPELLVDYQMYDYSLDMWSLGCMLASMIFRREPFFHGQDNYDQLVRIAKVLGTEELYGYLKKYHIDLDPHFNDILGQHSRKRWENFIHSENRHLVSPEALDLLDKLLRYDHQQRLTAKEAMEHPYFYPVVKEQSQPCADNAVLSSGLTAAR
UniProt Q5T6V5, sequence (Q5T6V5 whole entry, looked up): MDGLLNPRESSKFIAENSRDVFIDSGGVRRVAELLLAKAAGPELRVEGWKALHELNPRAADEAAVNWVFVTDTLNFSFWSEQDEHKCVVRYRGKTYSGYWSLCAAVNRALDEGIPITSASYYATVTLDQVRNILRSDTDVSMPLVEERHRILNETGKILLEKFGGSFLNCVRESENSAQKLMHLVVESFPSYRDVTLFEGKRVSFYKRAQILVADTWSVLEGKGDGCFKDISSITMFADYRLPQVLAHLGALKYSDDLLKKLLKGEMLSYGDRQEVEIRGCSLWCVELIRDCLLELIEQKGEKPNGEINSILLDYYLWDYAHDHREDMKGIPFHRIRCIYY
UniProt Q8N163, sequence (Q8N163 whole entry, looked up): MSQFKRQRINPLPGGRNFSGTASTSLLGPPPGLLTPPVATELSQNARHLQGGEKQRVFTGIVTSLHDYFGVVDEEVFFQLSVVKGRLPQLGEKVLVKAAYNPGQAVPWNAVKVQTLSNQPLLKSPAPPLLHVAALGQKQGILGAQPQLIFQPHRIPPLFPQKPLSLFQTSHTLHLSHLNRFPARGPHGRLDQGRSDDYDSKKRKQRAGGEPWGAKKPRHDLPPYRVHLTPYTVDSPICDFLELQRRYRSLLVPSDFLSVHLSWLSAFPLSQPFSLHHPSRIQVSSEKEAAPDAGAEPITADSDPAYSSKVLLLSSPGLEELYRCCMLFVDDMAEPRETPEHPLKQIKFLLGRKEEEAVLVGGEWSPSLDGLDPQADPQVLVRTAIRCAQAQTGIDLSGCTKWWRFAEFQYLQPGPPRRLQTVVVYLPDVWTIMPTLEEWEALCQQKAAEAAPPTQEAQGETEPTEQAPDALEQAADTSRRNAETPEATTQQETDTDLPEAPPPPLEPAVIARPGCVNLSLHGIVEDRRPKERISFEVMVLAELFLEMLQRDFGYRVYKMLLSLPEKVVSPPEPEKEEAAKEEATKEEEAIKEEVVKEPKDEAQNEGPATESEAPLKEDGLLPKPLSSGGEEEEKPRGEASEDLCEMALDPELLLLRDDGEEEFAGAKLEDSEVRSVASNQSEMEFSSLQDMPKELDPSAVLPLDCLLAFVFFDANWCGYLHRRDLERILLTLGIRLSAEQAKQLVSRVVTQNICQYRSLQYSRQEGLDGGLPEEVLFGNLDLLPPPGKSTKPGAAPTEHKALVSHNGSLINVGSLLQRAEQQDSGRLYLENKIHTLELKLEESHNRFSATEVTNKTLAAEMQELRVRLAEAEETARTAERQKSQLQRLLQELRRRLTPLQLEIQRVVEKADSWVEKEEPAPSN
UniProt Q96SZ6, sequence (Q96SZ6 whole entry, looked up): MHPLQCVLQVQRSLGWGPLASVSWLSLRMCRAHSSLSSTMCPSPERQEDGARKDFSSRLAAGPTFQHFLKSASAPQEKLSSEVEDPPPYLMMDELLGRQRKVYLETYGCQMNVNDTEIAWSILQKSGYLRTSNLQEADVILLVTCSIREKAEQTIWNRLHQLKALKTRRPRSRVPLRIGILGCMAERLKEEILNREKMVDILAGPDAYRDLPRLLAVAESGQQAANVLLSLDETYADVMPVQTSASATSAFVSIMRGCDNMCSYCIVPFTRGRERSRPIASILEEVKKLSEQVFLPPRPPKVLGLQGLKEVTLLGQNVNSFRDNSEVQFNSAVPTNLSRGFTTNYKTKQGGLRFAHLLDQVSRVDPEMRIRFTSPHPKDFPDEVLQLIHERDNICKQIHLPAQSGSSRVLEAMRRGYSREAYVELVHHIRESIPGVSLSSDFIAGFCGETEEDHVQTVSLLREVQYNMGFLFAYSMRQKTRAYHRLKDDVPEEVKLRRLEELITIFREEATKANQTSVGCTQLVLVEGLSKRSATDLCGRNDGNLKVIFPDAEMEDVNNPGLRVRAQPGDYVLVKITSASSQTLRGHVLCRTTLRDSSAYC
UniProt Q13057, sequence (Q13057 whole entry, looked up): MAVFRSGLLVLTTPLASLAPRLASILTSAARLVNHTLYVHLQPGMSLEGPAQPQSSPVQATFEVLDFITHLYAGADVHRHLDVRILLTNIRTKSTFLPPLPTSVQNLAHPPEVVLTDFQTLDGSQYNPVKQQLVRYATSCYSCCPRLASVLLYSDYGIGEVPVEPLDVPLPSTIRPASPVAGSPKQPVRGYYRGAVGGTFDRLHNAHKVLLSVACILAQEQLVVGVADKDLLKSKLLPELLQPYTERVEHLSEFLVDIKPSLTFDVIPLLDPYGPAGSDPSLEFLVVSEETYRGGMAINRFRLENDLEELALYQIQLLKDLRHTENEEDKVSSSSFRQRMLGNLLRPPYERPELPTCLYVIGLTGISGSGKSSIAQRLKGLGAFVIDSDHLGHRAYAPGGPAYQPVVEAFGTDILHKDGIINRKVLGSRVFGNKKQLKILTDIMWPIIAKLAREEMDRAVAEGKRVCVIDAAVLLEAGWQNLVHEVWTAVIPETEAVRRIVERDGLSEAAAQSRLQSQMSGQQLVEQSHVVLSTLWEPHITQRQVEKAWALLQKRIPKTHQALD
UniProt Q9ULV3, sequence (Q9ULV3 whole entry, looked up): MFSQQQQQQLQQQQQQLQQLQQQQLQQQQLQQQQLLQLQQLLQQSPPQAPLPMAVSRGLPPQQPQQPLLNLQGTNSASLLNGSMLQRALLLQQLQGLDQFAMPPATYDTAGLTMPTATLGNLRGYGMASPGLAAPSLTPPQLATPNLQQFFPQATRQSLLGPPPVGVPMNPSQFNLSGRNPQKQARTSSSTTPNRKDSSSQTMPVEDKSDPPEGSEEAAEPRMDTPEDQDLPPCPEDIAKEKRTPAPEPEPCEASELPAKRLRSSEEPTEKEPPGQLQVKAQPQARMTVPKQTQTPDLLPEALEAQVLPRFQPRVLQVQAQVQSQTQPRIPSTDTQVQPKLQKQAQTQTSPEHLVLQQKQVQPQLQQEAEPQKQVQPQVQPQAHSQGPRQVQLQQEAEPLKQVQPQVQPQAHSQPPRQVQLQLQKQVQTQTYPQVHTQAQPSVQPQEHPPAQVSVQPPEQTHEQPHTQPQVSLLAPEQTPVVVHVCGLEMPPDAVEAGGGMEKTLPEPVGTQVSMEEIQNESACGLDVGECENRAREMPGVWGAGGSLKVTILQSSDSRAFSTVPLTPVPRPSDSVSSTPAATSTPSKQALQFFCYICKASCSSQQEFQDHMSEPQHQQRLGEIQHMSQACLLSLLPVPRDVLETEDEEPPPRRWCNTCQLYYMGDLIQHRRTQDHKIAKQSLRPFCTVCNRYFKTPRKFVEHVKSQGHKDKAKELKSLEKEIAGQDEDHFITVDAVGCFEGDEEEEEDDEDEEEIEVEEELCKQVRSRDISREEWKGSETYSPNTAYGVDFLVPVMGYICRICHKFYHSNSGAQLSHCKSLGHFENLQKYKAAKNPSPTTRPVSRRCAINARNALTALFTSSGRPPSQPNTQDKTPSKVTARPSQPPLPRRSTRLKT
UniProt Q5RI15, sequence (Q5RI15 whole entry, looked up): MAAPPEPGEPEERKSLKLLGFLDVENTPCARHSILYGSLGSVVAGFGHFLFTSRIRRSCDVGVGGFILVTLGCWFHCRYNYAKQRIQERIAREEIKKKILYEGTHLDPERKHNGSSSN
UniProt Q8NHZ8, sequence (Q8NHZ8 whole entry, looked up): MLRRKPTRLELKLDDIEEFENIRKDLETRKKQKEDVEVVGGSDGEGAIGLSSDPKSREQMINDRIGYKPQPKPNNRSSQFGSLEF

Target | log2 fold change [1] | log2 fold change [2] | log2 fold change [3] | log2 fold change [4] | log2 fold change [5] | log2 fold change [6] | log2 fold change [7] | log2 fold change [8] | log2 fold change [9] | log2 fold change [10]
CDCA2 (UniProt Q69YH5) | -0.134 | 0.033 | -0.047 | -0.299 | 0.638 (active) | -0.009 | -0.043 | -0.027 | 0.382 | –
C16orf58 (UniProt Q96GQ5) | -0.04 | 0.001 | 0.021 | 0.003 | -0.049 | -0.007 | 0.005 | -0.075 | -0.012 | -0.011
CNDP2 (UniProt Q96KP4) | 0.021 | -0.013 | 0.04 | 0.043 | -0.131 | 0.016 | 0.003 | -0.052 | -0.087 | -0.004
CNOT4 isoform 6 (UniProt O95628) | -0.056 | -0.012 | 0.005 | 0.023 | -0.122 | -0.014 | -0.007 | -0.069 | -0.064 | 0.007
CDK5RAP1 (UniProt Q96SZ6) | 0.014 | -0.04 | 0.002 | 0.05 | -0.065 | -0.007 | -0.035 | 0.066 | -0.166 | -0.005
CASP3 (UniProt P42574) | -0.049 | 0.086 | 0.009 | 0.065 | -0.025 | -0.009 | 0.022 | 0.113 | -0.029 | -0.005
CSNK2A2 (UniProt P19784) | -0.037 | 0.009 | 0.021 | 0.005 | 0.004 | 0 | 0.08 | -0.035 | 0.03 | 0.003
CS (UniProt O75390) | -0.026 | -0.002 | 0.014 | 0.07 | -0.125 | 0.023 | 0.033 | 0 | -0.041 | 0.027
CDK16 isoform 2 (UniProt Q00536) | 0.003 | -0.017 | 0.028 | 0.021 | -0.052 | -0.072 | 0.027 | -0.101 | -0.043 | -0.023
CLCN3 (UniProt P51790) | -0.03 | 0.046 | 0.015 | 0.034 | -0.313 (active) | 0.014 | 0.009 | -0.107 | 0.02 | 0.053
COX20 isoform 2 (UniProt Q5RI15) | 0.035 | -0.041 | 0.102 | 0.036 | -0.038 | -0.036 | -0.041 | 0.069 | -0.04 | -0.03
CDKN1B (UniProt P46527) | -0.016 | -0.009 | -0.026 | 0 | 0.148 | -0.176 | -0.048 | 0.057 | 0.051 | -0.063
CDK8 (UniProt P49336) | 0.002 | -0.005 | 0.322 | 0.064 | -0.125 | 0.041 | 0.044 | -0.081 | 0.02 | -0.343
CRTC2 (UniProt Q53ET0) | 0.055 | 0.055 | -0.051 | 0.017 | -0.03 | 0.039 | 0.031 | 0.103 | 0.181 | 0.062
CHKA (UniProt P35790) | -0.011 | -0.048 | -0.125 | 0.033 | 0.036 | -0.017 | 0.019 | -0.164 | 0.334 (active) | 0.05
C4A (UniProt P0C0L4) | -0.154 | 0.19 | 0.111 | 0.215 | -0.008 | 0.148 | -0.02 | -0.287 | 0.001 | 0.021
COASY isoform 2 (UniProt Q13057) | -0.002 | -0.058 | 0.057 | 0.029 | 0.021 | 0.054 | 0.209 | -0.007 | -0.04 | 0.029
CFAP36 isoform 2 (UniProt Q96G28) | 0.005 | 0.024 | 0.054 | 0.066 | 0.023 | -0.041 | 0.012 | -0.061 | -0.003 | 0.03
CCAR2 isoform 2 (UniProt Q8N163) | 0.032 | -0.048 | -0.017 | 0.001 | 0 | 0.042 | 0.05 | 0.28 | 0.144 | 0.026
CIZ1 (UniProt Q9ULV3) | -0.02 | -0.027 | -0.022 | 0.059 | 0.011 | -0.018 | -0.007 | -0.033 | 0.017 | 0.001
CCDC9 (UniProt Q9Y3X0) | -0.042 | 0.007 | 0.019 | 0.055 | 0.119 | -0.007 | -0.009 | -0.004 | -0.069 | 0.021
COMMD1 (UniProt Q8N668) | 0.037 | -0.064 | -0.048 | 0.056 | 0.011 | -0.038 | 0.097 | 0.056 | 0.122 | 0.057
CDC26 (UniProt Q8NHZ8) | -0.026 | 0.029 | -0.025 | 0.021 | 0.067 | 0.534 (active) | -0.048 | 0.056 | 0.056 | 0.007
CLCN3 isoform 2 (UniProt P51790) | -0.055 | 0.002 | 0.008 | 0.061 | -0.026 | 0 | 0.03 | -0.023 | 0.029 | -0.006
CHEK1 (UniProt O14757) | -0.023 | -0.013 | 0.05 | 0.037 | -0.048 | 0.017 | 0 | -0.022 | 0.029 | 0.033
CCNH (UniProt P51946) | -0.023 | 0.007 | -0.015 | -0.056 | -0.002 | 0.003 | 0.018 | -0.029 | -0.007 | 0.031
CNOT1 (UniProt A5YKK6) | 0.016 | -0.007 | -0.027 | 0.014 | 0.062 | 0.044 | 0.046 | 0.013 | 0.044 | 0.044
C9orf64 (UniProt Q5T6V5) | 0.014 | -0.014 | 0.029 | 0.001 | 0.029 | -0.032 | 0.079 | -0.036 | 0.064 | 0.08
COPS8 (UniProt Q99627) | 0.031 | -0.04 | 0 | -0.09 | 0.126 | -0.003 | -0.031 | -0.056 | 0.049 | 0.009
CASTOR2 (UniProt A6NHX0) | -0.015 | -0.01 | 0.037 | 0.033 | -0.085 | 0.046 | -0.465 (active) | -0.021 | 0.041 | 0.01
